Source: PubChem BioAssay
Activity calls are given as the source filed them. Unless noted, the rule behind the calls is not given here.

What was measured:
[1] = system: Wnt5a (protein binding on small-molecule microarray); test: Wnt5a binders on small-molecule microarray, primary screen, biophysical, 635/667 nm fluorescence (AID 1142); settings: 635 nm fluorescence, higher = more signal;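 note: fluorescence read at 667 nm with signal to noise per printed feature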
[2] = cell viability in Huh7 cells, primary screen, cytotoxicity control for HCV replication inhibitor project, CellTiter-Glo luminescence, basal, 48 h (AID 1143); settings: Huh7 HCV replicon, higher = more signal, called active from +8 up or from −8 down;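 note: Huh7 hepatoma cells carrying a hepatitis C replication reporter with no stimulus; test concentration not given here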
[3] = P. aeruginosa biofilm formation inhibitors, primary screen, PAO1 strain, BacTiter-Glo luminescence, LB-PBS (AID 1144); settings: 12 h, higher = more signal
[4] = CREB reporter modulators without forskolin, primary screen, cell-based, PC12, CRE-LacZ reporter, unstimulated (AID 1145); settings: no forskolin, luminescence, 4.5 h, higher = more signal, called active from +8 up or from −8 down
[5] = CREB reporter modulators under forskolin, primary screen, cell-based, PC12, CRE-LacZ reporter, forskolin-stimulated (AID 1146); settings: luminescence, 4.5 h, higher = more signal, called active from +8 up or from −8 down;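 note: PC12 cells with 6xCRE LacZ reporter stimulated by forskolin 10 µM; beta-galactosidase reporter signal reflecting CREB driven transcription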
[6] = target: Streptavidin (Streptomyces avidinii) (UniProt P22629); test: streptavidin binders on small-molecule microarray, primary screen, artefact control for SMM compound annotation, biophysical, 635/667 nm fluorescence (AID 1147); settings: streptavidin binding, higher = more signal;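 note: signal reflects streptavidin binding to arrayed compounds as a control protein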
[7] = small-molecule binders of probe aInhba, primary screen, biochemical, small-molecule microarray, 635/667 nm fluorescence (AID 1148); settings: higher = more signal;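 note: score merges 667nm spot fluorescence with signal-to-noise for antibody binding to printed compounds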
Torsin-1A (Homo sapiens) [8] = target: Torsin-1A (Homo sapiens) (UniProt O14656); test: torsin A binders from cell lysate, primary screen, small-molecule microarray, wild-type, 635/667 nm (AID 1149); settings: COS7 hTOR1A-WT lysate, 635 nm fluorescence, higher = more signal
Torsin-1A (Homo sapiens) [9] = target: Torsin-1A (Homo sapiens) (UniProt O14656); test: small-molecule binders of mutant TOR1A in lysate, primary screen, cell lysate, small-molecule microarray, COS7 lysate, 635/667 nm fluorescence (AID 1150); settings: COS7 hTOR1A mutant lysate, 635 nm fluorescence, higher = more signal;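 note: score pools 667 nm emission and signal to noise measuring lysate protein binding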
[10] = system: Sonic hedgehog protein (Shh); test: small-molecule binders of Shh protein, primary screen, biochemical, small-molecule microarray, 635/667 nm fluorescence (AID 1151); settings: small-molecule microarray binding, 635 nm fluorescence; higher = more signal;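 note: Shh protein binding to compounds spotted on small-molecule microarray slides; score combines spot fluorescence intensity with signal-to-noise across triplicate slides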
[11] = E. coli DRC41 culture turbidity changes, primary screen, E. coli filamentation inducer project, strain DRC41, OD650, 48 h (AID 1152);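 note: E. coli MC1000 strain DRC41 lacking acrAB efflux pump and sulA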; settings: E. coli DRC41 (acrAB sulA), higher = more signal, called active from +8 up or from −8 down
[12] = small-molecule binders of probe aLefty1, primary screen, biochemical, small-molecule microarray, 635/667 nm fluorescence (AID 1153); settings: higher = more signal;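 note: score merges spot fluorescence with signal-to-noise ratio from the scanned slide images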
[13] = PSAC antagonists in infected red cells, primary screen, cell-based, P. falciparum Indochina, OD700, 1 h (AID 1154); settings: P. falciparum Indochina infected RBC osmotic lysis, higher = more signal, called active from +8 up or from −8 down
[14] = PSAC antagonists in infected red cells, primary screen, cell-based, P. falciparum Indochina, OD700, 2 h (AID 1155);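 note: lysis reports solute entry through the parasite surface anion channel PSAC; channel blockers reduce lysis of infected cells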; settings: P. falciparum Indochina infected erythrocytes, osmotic lysis OD700; higher = more signal, called active from +8 up or from −8 down
[15] = osmotic lysis modulators in infected erythrocytes, primary screen, PSAC antagonist project, cell-based, P. falciparum Indochina, OD700, 3 h (AID 1156); settings: higher = more signal, called active from +8 up or from −8 down
[16] = PSAC antagonists in infected red cells, primary screen, cell-based, P. falciparum Indochina, OD700, 18 h (AID 1157); settings: P. falciparum Indochina infected erythrocytes, osmotic lysis OD700, 18 h; higher = more signal, called active from +8 up or from −8 down
[17] = modulators of S6 phosphorylation in cells, primary screen, cell-based, A549, cytoblot, luminescence, serum-stimulated (AID 1158); settings: A549 phospho-S6 cytoblot, 5 h, higher = more signal;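 note: serum-stimulated A549 lung adenocarcinoma cells; signal is phosphorylated S6 detected by cytoblot immunostaining with HRP secondary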
[18] = target: NADPH oxidase 2 (Homo sapiens) (UniProt P04839); test: NOX2-dependent H2O2 signal modulators, primary screen, NOX inhibitor project, cell-based, HEK293-NOX2, PMA-stimulated, Amplex Red fluorescence (AID 1159); settings: 45 min, higher = more signal, called active from +8 up or from −8 down; note: test concentration not given here
[19] = target: NADPH oxidase 4 (Homo sapiens) (UniProt Q9NPH5); test: NOX4-dependent H2O2 signal modulators, primary screen, NOX inhibitor project, cell-based, HEK293-NOX4, tetracycline-induced, Amplex Red fluorescence (AID 1160); settings: 45 min, higher = more signal, called active from +8 up or from −8 down
[20] = target: NADPH oxidase 5 (Homo sapiens) (UniProt Q96PH1); test: NOX5-dependent H2O2 signal modulators, primary screen, NOX inhibitor project, cell-based, HEK293-NOX5, Amplex Red fluorescence (AID 1161); settings: HEK293-NOX5, ionomycin, 45 min, higher = more signal
Chain of NADPH oxidase 5 (Homo sapiens) (Q96PH1 whole entry, looked up): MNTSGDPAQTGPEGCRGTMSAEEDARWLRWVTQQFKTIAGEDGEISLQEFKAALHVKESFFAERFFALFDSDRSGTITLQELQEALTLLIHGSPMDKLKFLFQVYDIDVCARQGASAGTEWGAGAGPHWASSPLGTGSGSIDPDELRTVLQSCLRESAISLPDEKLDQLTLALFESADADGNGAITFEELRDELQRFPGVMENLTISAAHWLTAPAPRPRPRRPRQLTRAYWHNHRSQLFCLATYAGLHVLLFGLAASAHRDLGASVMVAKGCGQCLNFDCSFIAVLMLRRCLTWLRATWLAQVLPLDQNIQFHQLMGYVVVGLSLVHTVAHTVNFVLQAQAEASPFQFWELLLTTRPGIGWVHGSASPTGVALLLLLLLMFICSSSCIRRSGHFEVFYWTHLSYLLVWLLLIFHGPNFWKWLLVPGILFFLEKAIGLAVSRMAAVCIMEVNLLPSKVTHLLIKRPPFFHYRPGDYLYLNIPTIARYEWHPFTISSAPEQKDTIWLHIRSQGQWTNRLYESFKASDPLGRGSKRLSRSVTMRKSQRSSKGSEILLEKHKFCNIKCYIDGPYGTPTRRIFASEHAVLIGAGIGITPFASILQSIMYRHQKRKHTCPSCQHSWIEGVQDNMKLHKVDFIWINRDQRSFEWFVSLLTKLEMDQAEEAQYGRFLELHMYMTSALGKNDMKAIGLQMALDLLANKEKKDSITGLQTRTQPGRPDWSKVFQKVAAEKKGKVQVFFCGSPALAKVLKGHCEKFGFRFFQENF

Chain of Torsin-1A (Homo sapiens) (O14656 whole entry, looked up): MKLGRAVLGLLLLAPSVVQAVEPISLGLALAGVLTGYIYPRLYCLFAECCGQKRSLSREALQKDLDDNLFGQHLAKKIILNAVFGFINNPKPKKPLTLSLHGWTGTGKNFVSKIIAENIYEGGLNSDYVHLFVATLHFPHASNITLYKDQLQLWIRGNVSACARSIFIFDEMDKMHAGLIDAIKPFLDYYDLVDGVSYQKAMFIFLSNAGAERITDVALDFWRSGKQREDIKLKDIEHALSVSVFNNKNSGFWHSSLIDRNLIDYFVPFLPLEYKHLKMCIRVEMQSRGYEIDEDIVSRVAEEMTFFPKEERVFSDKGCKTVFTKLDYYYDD
Chain of NADPH oxidase 2 (Homo sapiens) (P04839 whole entry, looked up): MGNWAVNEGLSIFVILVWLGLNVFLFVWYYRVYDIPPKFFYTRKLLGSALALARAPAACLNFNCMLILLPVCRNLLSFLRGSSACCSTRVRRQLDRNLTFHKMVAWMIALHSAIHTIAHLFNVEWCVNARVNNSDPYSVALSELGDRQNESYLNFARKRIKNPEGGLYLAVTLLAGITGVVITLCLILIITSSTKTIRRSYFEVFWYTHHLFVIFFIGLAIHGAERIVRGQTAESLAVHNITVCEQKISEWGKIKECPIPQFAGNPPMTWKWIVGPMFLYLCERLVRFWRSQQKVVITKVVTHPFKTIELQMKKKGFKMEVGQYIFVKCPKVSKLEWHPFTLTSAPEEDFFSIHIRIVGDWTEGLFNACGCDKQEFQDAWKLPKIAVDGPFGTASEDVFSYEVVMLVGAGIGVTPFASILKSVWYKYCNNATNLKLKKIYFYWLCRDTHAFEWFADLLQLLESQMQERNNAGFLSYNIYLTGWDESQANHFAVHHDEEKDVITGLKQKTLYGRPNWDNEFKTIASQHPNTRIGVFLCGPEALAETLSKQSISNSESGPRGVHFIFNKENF
Chain of Streptavidin (Streptomyces avidinii) (P22629 whole entry, looked up): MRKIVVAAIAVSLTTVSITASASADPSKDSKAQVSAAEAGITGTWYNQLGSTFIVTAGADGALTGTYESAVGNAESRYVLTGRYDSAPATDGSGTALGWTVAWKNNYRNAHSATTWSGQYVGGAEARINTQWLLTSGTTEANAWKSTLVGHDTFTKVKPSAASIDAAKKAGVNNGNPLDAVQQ
Chain of NADPH oxidase 4 (Homo sapiens) (Q9NPH5 whole entry, looked up): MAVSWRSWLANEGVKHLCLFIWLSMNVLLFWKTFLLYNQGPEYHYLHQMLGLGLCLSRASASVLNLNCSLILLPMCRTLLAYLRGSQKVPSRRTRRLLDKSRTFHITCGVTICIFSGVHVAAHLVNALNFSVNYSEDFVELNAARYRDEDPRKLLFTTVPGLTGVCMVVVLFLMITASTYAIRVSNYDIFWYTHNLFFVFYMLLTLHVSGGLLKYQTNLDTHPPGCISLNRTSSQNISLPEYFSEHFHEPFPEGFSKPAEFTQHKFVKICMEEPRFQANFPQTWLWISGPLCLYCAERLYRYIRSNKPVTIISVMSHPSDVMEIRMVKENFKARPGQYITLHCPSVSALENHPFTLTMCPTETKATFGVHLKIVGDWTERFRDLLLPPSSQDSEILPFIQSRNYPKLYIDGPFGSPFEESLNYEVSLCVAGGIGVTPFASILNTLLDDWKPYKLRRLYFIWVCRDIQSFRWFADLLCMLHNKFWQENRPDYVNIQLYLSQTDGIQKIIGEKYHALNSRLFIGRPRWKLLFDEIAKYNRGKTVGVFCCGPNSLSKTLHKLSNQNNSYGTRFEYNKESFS

**Q.** Which composite z-score [1] does the source give for `CCCCC(=C=CC[C@H](O)c1ccc(OCCO)cc1)C[C@H](O)COCc1ccccc1` here?
**A.** -0.0866

**Q.** What about the z-score [2] of the same compound?
**A.** -0.92 (inactive)

**Q.** And the z-score [3]?
**A.** 0.403 (inactive)

**Q.** What about the z-score [4] of the same compound?
**A.** 10.3 (active)

**Q.** And the z-score [5]?
**A.** 0.434 (inactive)

**Q.** And the composite z-score [6]?
**A.** -0.499

**Q.** And the composite z-score [7]?
**A.** -0.145

**Q.** And the composite z-score (Torsin-1A (Homo sapiens) [8])?
**A.** -0.327

**Q.** What about the composite z-score (Torsin-1A (Homo sapiens) [9]) of the same compound?
**A.** 0.388

**Q.** What about the composite z-score [10] of the same compound?
**A.** 0.571

**Q.** And the z-score [11]?
**A.** -0.088 (inactive)

**Q.** What about the composite z-score [12] of the same compound?
**A.** -0.235

**Q.** And the z-score [13]?
**A.** 18.2 (active)

**Q.** And the z-score [14]?
**A.** 3.18 (inactive)

**Q.** What about the z-score [15] of the same compound?
**A.** 0.871 (inactive)

**Q.** What about the z-score [16] of the same compound?
**A.** 1.02 (inactive)

**Q.** And the z-score [17]?
**A.** -0.881

**Q.** And the z-score [18]?
**A.** -0.751 (inactive)

**Q.** What about the z-score [19] of the same compound?
**A.** -0.446 (inactive)

**Q.** And the z-score [20]?
**A.** -2.05

**Q.** For `[N-]=[N+]=Nc1ccccc1C[C@@]1(C(=O)O)N=C(c2ccc(OCCCO)cc2)O[C@@H]1c1ccccc1N=[N+]=[N-]`, which composite z-score [1] is on record?
**A.** -0.166

**Q.** What about the z-score [2] of the same compound?
**A.** -1.92 (inactive)

**Q.** And the z-score [3]?
**A.** 0.0288 (inactive)

**Q.** What about the z-score [4] of the same compound?
**A.** 2.09 (inactive)

**Q.** What about the z-score [5] of the same compound?
**A.** -0.333 (inactive)

**Q.** What about the composite z-score [6] of the same compound?
**A.** 1.96

**Q.** And the composite z-score [7]?
**A.** 0.151

**Q.** And the composite z-score (Torsin-1A (Homo sapiens) [8])?
**A.** 0.0274

**Q.** What about the composite z-score (Torsin-1A (Homo sapiens) [9]) of the same compound?
**A.** 0.286

**Q.** And the composite z-score [10]?
**A.** -0.744

**Q.** What about the z-score [11] of the same compound?
**A.** -0.855 (inactive)

**Q.** What about the composite z-score [12] of the same compound?
**A.** 0.384

**Q.** And the z-score [13]?
**A.** 29.2 (active)

**Q.** And the z-score [14]?
**A.** 24.7 (active)

**Q.** And the z-score [15]?
**A.** 0.648 (inactive)

**Q.** And the z-score [16]?
**A.** 4.53 (inactive)

**Q.** And the z-score [17]?
**A.** 0.664

**Q.** What about the z-score [18] of the same compound?
**A.** -0.041 (inactive)

**Q.** And the z-score [19]?
**A.** 1.17 (inactive)

**Q.** And the z-score [20]?
**A.** 1.57

**Q.** Which results are given for `COC(=O)[C@@]1(Cc2ccc(F)cc2)[C@H]2c3cc(C(=O)N4CCCC4)n(CC4CC4)c3C[C@H]2CN1C(=O)c1ccccc1`?
**A.** composite z-score [1]: 0.0479; z-score [2]: -2.61 (inactive); z-score [3]: 0.197 (inactive); z-score [4]: 0.972 (inactive); z-score [5]: -0.451 (inactive); composite z-score [6]: 1.86; composite z-score [7]: 0.74; composite z-score (Torsin-1A (Homo sapiens) [8]): 0.111; composite z-score (Torsin-1A (Homo sapiens) [9]): 1.03; composite z-score [10]: 0.377; z-score [11]: -1.37 (inactive); composite z-score [12]: 1.56; z-score [13]: 2.89 (inactive); z-score [14]: 0.0582 (inactive); z-score [15]: 0.454 (inactive); z-score [16]: 0.666 (inactive); z-score [17]: 0.516; z-score [18]: 0.0286 (inactive); z-score [19]: -1.62 (inactive); z-score [20]: -0.81

**Q.** For `CN(C)CCCC[C@@H]1NC(=O)[C@@H]2C[C@H](C(=O)O)[C@H](c3cccc(OCCO)c3)N2C1=O`, which composite z-score [1] is on record?
**A.** 0.471

**Q.** What about the z-score [2] of the same compound?
**A.** -0.37 (inactive)

**Q.** And the z-score [3]?
**A.** -0.965 (inactive)

**Q.** What about the z-score [4] of the same compound?
**A.** 1.11 (inactive)

**Q.** And the z-score [5]?
**A.** 0.664 (inactive)

**Q.** And the composite z-score [6]?
**A.** -0.634

**Q.** And the composite z-score [7]?
**A.** -0.258

**Q.** What about the composite z-score (Torsin-1A (Homo sapiens) [8]) of the same compound?
**A.** -0.0975

**Q.** And the composite z-score (Torsin-1A (Homo sapiens) [9])?
**A.** -0.0752

**Q.** And the composite z-score [10]?
**A.** 0.212

**Q.** What about the z-score [11] of the same compound?
**A.** 0.408 (inactive)

**Q.** And the composite z-score [12]?
**A.** -0.147

**Q.** And the z-score [13]?
**A.** 2.07 (inactive)

**Q.** And the z-score [14]?
**A.** 0.2 (inactive)

**Q.** And the z-score [15]?
**A.** -0.725 (inactive)

**Q.** What about the z-score [16] of the same compound?
**A.** -0.0176 (inactive)

**Q.** What about the z-score [17] of the same compound?
**A.** -0.564

**Q.** What about the z-score [18] of the same compound?
**A.** 1.11 (inactive)

**Q.** What about the z-score [19] of the same compound?
**A.** 0.306 (inactive)

**Q.** What about the z-score [20] of the same compound?
**A.** 1.18
